Screening results: PubChem BioAssay, several laboratories
CYP2C9 inhib: blockers of cytochrome P450 2C9 activity – biochemical, luminescence, ADME assay, primary screen; CYP2C9 Supersomes, luciferin-H conversion; inhibition, % at 5 µM; 96,000 tested, 20% active; AID 777, 2007;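 active = blocking of liver enzyme CYP2C9 beyond about 50% at 5 µM, limit read from the data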
CYP2C19 act: human CYP2C19 activators, primary screen, biochemical, luminescence. Cytochrome P450 2C19 (Homo sapiens), P33261. recombinant CYP2C19, luciferin-H EGE luminescence; stronger effect = higher value; 0 = fully inhibited enzyme, 1 = untreated enzyme. activation factor at 5 µM. 96,000 tested, under 10 active. AID 1025, 2008;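 active = activation factor of at least 2 at 5 µM in the primary screen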
CYP2C19 inhib: blockers of cytochrome P450 2C19 activity – biochemical, luminescence, ADME assay, primary screen | P33261 | CYP2C19 Supersomes, luciferin-H EGE luminescence, 30 min | inhibition, % at 5 µM | 96,000 tested, 21% active;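 active = CYP2C19 inhibition above a set limit at 5 µM in the primary screen, cut at about 50% in these data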
CYP2C9 act: human CYP2C9 activators, primary screen, biochemical, luminescence; activation factor at 5 µM; recombinant CYP2C9, luciferin-H conversion; stronger effect = higher value; factor 1 = untreated enzyme, 0 = blocked; 96,000 tested, 1.4% active; AID 1024, 2008; Cytochrome P450 2C9 (Homo sapiens), P11712;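 active = activation factor of 2 or more for CYP2C9 at a 5 µM dose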
sEH inhibitor: soluble epoxide hydrolase inhibitors, primary screen, biochemical, human sEH; inhibition, % at 2 µM; 91,000 tested, 0.34% active; AID 707, 2007; recombinant human sEH enzymatic activity assay; in the data active = inhibition above about 80%
Target sequence (P34913 whole entry, looked up): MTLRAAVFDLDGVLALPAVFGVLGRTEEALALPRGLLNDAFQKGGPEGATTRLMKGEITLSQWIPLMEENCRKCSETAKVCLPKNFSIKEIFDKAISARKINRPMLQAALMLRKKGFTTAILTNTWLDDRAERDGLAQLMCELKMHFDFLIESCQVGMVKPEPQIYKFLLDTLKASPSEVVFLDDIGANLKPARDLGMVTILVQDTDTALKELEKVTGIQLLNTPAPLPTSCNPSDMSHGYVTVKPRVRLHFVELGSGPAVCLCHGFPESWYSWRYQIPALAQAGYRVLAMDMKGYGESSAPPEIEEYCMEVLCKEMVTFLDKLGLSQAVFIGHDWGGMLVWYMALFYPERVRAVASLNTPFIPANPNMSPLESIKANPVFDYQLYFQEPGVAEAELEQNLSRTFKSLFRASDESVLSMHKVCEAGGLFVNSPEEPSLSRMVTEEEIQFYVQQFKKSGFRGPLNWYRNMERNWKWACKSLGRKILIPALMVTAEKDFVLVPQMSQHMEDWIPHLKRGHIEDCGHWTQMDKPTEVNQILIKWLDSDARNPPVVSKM
sEH act: soluble epoxide hydrolase activators, primary screen, biochemical, human sEH; Bifunctional epoxide hydrolase 2 (Homo sapiens), P34913; purified human sEH enzymatic activity, activator screen; activation, % at 2 µM; 91,000 tested, 0.04% active; AID 717, 2007; in the data active = activation above about 37%
Large screens that a line does not name were inactive. Sampled rows, rich in hits. Any-hit rate of the full collection: about 27%.

c1ccc2c(c1)CNc1ccccc1O2	none
Cc1sc2nc(COC(=O)Cc3ccccc3)[nH]c(=O)c2c1C	CYP2C9 inhib 60
CCCc1nc2ccccc2c(=O)n1-c1cccc(OC)c1	CYP2C19 inhib 51.2
COC(=O)C(O)(c1c(C)[nH]c2ccccc12)C(F)(F)F (stereo not given)	none
CCCCCn1c(N)c(C(=O)NCCN2CCOCC2)c2nc3ccccc3nc21	none
Nc1ccccc1N=Cc1c(O)n(CCC2=CCCCC2)c(=O)[nH]c1=O	none
N#CC1=C(N)Oc2c(c(=O)oc3ccccc23)C1c1cccnc1 (stereo not given)	CYP2C9 inhib 64 (no result: sEH inhibitor, sEH act)
CCCc1nc2ccccc2c(=O)n1-c1ccccc1OC	none
N=C1C(c2ccccc2)=C(O)CN1Cc1ccco1	none
COc1cccc(N2C(=O)NC(=O)C3(Cc4cc(C)ccc4N(C)C3)C2=O)c1 (stereo not given)	CYP2C9 inhib 83.9
Cc1ccc2c(c1)CNc1ccccc1O2	CYP2C19 inhib 71
CN1C(=O)N(C)C(=O)C2(Cc3c(ccc4ccccc34)N(C)C2)C1=O	CYP2C19 inhib 66
CCOC(=O)c1nc2ccccc2c(=O)n1-c1cccc(C)c1	CYP2C9 inhib 51.8
Cc1ccc(OCC(=O)N2CCN(CC3CC4C=CC3C4)CC2)cc1 (stereo not given)	none
CCOC(=O)N(C)c1ccc(C(O)(C(=O)OCC)C(F)(F)F)cc1 (stereo not given)	CYP2C9 inhib 70, CYP2C19 inhib 61
O=C1NC(=O)C(CCc2ccccn2)(Cc2ccc3c(c2)OCO3)C(=O)N1CCc1ccccc1 (stereo not given)	CYP2C19 inhib 55
O=C1C2CCCN2C(c2ccncc2)N1c1ccc(Cl)c(Cl)c1 (stereo not given)	CYP2C9 inhib 88.3, CYP2C19 inhib 67.8 (no result: sEH inhibitor, sEH act)
O=C(Cc1ccccc1)Oc1ccccc1N1C(=O)CCC1=O	none
COC(=O)C(O)(c1ccc(N(C)C(=O)OC(C)C)cc1)C(F)(F)F (stereo not given)	none
O=C(O)C12C3CCCC1C32c1ccccc1 (stereo not given)	none
O=c1cccc2n1CC1CC2CN(C(c2ccccc2)c2sc3ncnn3c2O)C1 (stereo not given)	none (no result: sEH inhibitor, sEH act)
CN(C)C(=O)Oc1c(Cl)cc(Cl)c2ccccc12	CYP2C9 act 3.1
CC1CC2(O)c3nonc3CCC2N1O (stereo not given)	none
CCCCN1C(=O)NC(=O)C2(Cc3ccccc3N3CCOCC32)C1=O (stereo not given)	CYP2C9 inhib 67, CYP2C19 inhib 70
COP(=O)(OC)C1(Nc2ccc(C)cc2)CCCCC1	CYP2C19 inhib 83.0
O=C(CNS(=O)(=O)c1cccs1)N1CCC2(CC1)OCCO2	CYP2C19 inhib 52
OC(c1ccccc1)(c1ccccc1)C1CCNCC1	CYP2C9 inhib 60.2
COC(=O)c1cc(COc2cc(C)cc3oc(=O)c4c(c23)CCC4)c(C)o1	CYP2C9 inhib 97, CYP2C19 inhib 78 (no result: sEH inhibitor, sEH act)
CC12CN3CN(C1)CC(c1ccccc1)(C3)C2=O	none (no result: CYP2C9 inhib, CYP2C19 act, CYP2C19 inhib, CYP2C9 act)
Cc1nn(-c2ccccc2)c(Cl)c1C1C(C#N)=C(N)Oc2c1c(=O)oc1ccccc21 (stereo not given)	CYP2C9 inhib 99
ClC1=CCC2CN(CCN3CCCCC3)CC2C1 (stereo not given)	none (no result: sEH inhibitor, sEH act)
O=C(COc1ccc(Cl)cc1Cl)N1CCN(C/C=C/c2ccccc2)CC1	CYP2C9 inhib 56
CCSc1nnc([C@@H](N)Cc2ccccc2)o1	none
O=C(c1ccco1)c1cn(Cc2ccc(Cl)cc2)c2ccccc12	CYP2C9 inhib 94, CYP2C19 inhib 84
CC(C)OC(=O)C1C(=O)NC2(C)CC1c1ccccc1O2 (stereo not given)	CYP2C19 inhib 60.5
O=C(CCC(=O)N1CCC2(CC1)OCCO2)Nc1nnc(C(F)(F)F)s1	none
Cc1nc2ccccc2c(=O)n1-c1cccc(O)c1	none
CCC(C)N1C(=O)NC(=O)C2(Cc3c(ccc4ccccc34)N(C)C2)C1=O (stereo not given)	none
Cn1c(C(=O)O)c(CC(=O)N2CCN(Cc3ccccc3)CC2)c2ccccc21	none
O=C1C2CCCN2C(c2cccnc2)N1c1ccc(Cl)c(Cl)c1 (stereo not given)	none
CCN1CCC(O)(c2ccccc2)C(C(=O)c2ccccc2)C1 (stereo not given)	none (no result: CYP2C9 inhib, CYP2C19 act, CYP2C19 inhib, CYP2C9 act)
CCN(CC)CC(=O)Nc1ccc(Cl)cc1C(=O)c1ccccc1	none (no result: CYP2C9 inhib, CYP2C19 act, CYP2C19 inhib, CYP2C9 act)
O=C(Cn1cc(C(=O)c2ccccc2)c2ccccc21)NCc1ccco1	CYP2C9 inhib 82, CYP2C19 inhib 82
COc1ccc(CCNC(=O)c2c(N)n(CCN3CCOCC3)c3nc4ccccc4nc23)cc1OC	CYP2C9 inhib 83.0, CYP2C19 inhib 53.6
O=C(c1ccc2c(=O)n(Cc3ccc4c(c3)OCO4)c(=S)[nH]c2c1)N1CCC2(CC1)OCCO2	none
COc1ccc(C2NCc3ccccc3-n3cccc32)cc1 (stereo not given)	none (no result: sEH inhibitor, sEH act)
c1ccc(CNCCc2ccc3c(c2)OCO3)nc1	none (no result: CYP2C9 inhib, CYP2C19 act, CYP2C19 inhib, CYP2C9 act)
COc1ccc(C=C2C(=O)N(C)C(=O)N(C)C2=O)cc1CSc1ccccn1	CYP2C19 inhib 58.0
CC(=NCCC1=CCCCC1)c1c(O)n(C)c(=O)n(C)c1=O	CYP2C9 inhib 50
COc1ccc(C(=O)CC2(CC(=O)c3ccc(OC)cc3)C(=O)N(C)C(=O)N(C)C2=O)cc1	none
CCCCC12CNCC(C)(CNC1)C2=O	none
Cc1ccc(S(=O)(=O)CC(C)(O)C(=O)Nc2cccc(C(F)(F)F)c2)cc1 (stereo not given)	none
CN1CCN(c2ccc(C(N)=O)cc2N)CC1	none
